From PubChem BioAssay
PLK1 PBD inh = qHTS for Inhibitors of PLK1-PDB (polo-like kinase 1 - polo-box domain): Primary Screen; Plk1 PBD binding of FITC phosphopeptide, fluorescence polarization; Serine/threonine-protein kinase PLK1 (Homo sapiens), P53350; hit rate 2.8% among 360,000; Potency, µM, usual class: inhibitors; further: series mostly up to about 57 µM; nearly all actives have a fitted effect of over 65% in size
KAT2A inh = qHTS Assay for Inhibitors of GCN5L2; GCN5L2 HAT assay, ThioGlo1 CoA-SH fluorescence; Histone acetyltransferase KAT2A (Homo sapiens), Q92830; hit rate 0.21% among 390,000; AID 504327, 2011; Potency, µM (doses to about 58.9 µM), actives largely listed as inhibitors
Target sequence (Q92830 whole entry, looked up): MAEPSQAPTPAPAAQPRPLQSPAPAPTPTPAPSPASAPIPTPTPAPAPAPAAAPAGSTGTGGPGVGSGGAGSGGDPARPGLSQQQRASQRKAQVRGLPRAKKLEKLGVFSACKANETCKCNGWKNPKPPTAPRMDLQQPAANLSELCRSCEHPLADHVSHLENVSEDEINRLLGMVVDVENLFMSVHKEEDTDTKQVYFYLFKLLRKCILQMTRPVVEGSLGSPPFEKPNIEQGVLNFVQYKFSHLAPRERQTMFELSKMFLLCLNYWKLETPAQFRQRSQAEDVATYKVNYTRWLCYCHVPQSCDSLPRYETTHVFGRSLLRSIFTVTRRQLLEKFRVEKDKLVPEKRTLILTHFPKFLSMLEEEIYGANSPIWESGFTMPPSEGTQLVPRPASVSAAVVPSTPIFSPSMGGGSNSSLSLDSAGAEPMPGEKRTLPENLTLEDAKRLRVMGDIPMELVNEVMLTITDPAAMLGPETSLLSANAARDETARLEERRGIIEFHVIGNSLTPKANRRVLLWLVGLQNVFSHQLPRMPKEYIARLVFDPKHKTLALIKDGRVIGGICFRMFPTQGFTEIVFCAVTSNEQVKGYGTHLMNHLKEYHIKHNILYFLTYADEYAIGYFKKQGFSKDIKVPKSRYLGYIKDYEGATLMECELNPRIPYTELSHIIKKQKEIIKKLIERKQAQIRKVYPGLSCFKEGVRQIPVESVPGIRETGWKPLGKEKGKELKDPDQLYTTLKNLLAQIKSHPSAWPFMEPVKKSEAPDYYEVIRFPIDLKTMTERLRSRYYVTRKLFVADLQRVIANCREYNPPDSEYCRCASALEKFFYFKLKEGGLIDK
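GCN5L2 (20nM final) in 50mM HEPES, 0.1mM EDTA pH 7.5, 0.01% Tween-20 was preincubated 15 min at room temperature with compound, then given ThioGlo1 (50uM), H3(1-25) peptide (75uM) and acetyl-CoA (70uM); CoA-thiol fluorescence (Ex340/Em540) was read at 0 and 20 min.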
HP1b binding inh = HTS for Inhibitors of HP1-beta Chromodomain Interactions with Methylated Histone Tails; Chromobox protein homolog 1 (Homo sapiens), P83916; AlphaScreen HP1-beta / biotin-H3K9me3 peptide binding; Potency, µM (doses to about 114 µM), actives largely listed as inhibitors; hit rate 0.56% among 390,000; further: nearly all actives have a fitted effect of over 70% in size
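AlphaScreen: HP1-beta (50 nM) preformed 30 min with biotin-H3(1-18)K9me3 peptide (50 nM) in PBS pH 7.4, 0.01% Tween-20. Compound added for 30 min at RT, then streptavidin donor/nickel chelate acceptor beads (10 ug/mL) for 30 min.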
PI5P4Ka inh = qHTS for Inhibitors of phosphatidylinositol 5-phosphate 4-kinase (PI5P4K) | Phosphatidylinositol 5-phosphate 4-kinase type-2 alpha (Homo sapiens), P48426 | max response, % | PI5P4Kalpha enzyme, ADP-Glo luminescence, 60 min; active compounds read low | AID 652105, 2013 | hit rate 1.2% among 330,000; active means max response of -50% or lower; inconclusive means between -30% and -50%; inactive means -30% or higher; further: value at the top dose of about 77 µM
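PI5P4Kalpha ADP-Glo assay; 5 microM ATP final; 60 min RT reaction; HEPES pH 7.4/EGTA/CHAPS, 5% DMSO; controls lacking substrate or enzyme; luminescent end-point.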
BAZ2B inh = qHTS Assay for Inhibitors of BAZ2B | Bromodomain adjacent to zinc finger domain protein 2B (Homo sapiens), Q9UIF8 | AlphaScreen BAZ2B-H3K14Ac peptide displacement | Potency, µM (series often up to 114 µM), most hits filed as inhibitors | hit rate 4.4% among 360,000; further: nearly all actives have a fitted effect of over 60% in size
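BAZ2B (50 nM) with biotin-H3(5-23)K14Ac peptide (50 nM) in PBS pH 7.4, 0.01% Tween-20, preformed 30 min, then compound 30 min at room temperature; top concentration 110uM. AlphaScreen streptavidin donor/nickel chelate acceptor beads (10 ug/mL final), 20 min dark, signal read.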
JMJD2A Tudor = qHTS Assay for Inhibitors of JMJD2A-Tudor Domain; Lysine-specific demethylase 4A (Homo sapiens), O75164; AlphaScreen JMJD2A-Tudor / H3K4me3 peptide binding; Potency, µM (highest dose often 114 µM), usual class: inhibitors; hit rate 4.4% among 390,000; AID 504339, 2011; further: nearly all actives have a fitted effect of over 50% in size
A number is an active result; i = inactive; ? = inconclusive; nt = no result shown; ! = not confirmed by another sample; [ ] = another dose, or the depositor's remark. This is a sample that favours compounds with a hit; in the whole collection about 7% have one here. Unless noted, the call rests on the fitted dose curve; in most records, active means well fitted curve in the direction sought with a large enough effect; inconclusive means small, poorly fitted or top-dose-only effect, or another doubt; inactive means no such curve, though single readings can be large; an effect the other way counts as inactive or inconclusive.

SMILES | PLK1 PBD inh | KAT2A inh | HP1b binding inh | PI5P4Ka inh | BAZ2B inh | JMJD2A Tudor
O=C(N=C1SC2CS(=O)(=O)CC2N1c1cc(Cl)ccc1Cl)C1CCCO1 (stereo not drawn) | i | i | i | i | i | i
Cc1ccc2c(c1)S/C(=C/c1ccc[n+](C)c1)N2CCO | i | i | i | i | i | 25µM
COc1cccc(COC(=O)C2CC(=O)N(Cc3ccc(C)cc3)C2)c1OC (stereo not drawn) | i | i | i | i | i | i
Cc1cc(/C=C(\C#N)C(=O)O)c(C)n1CC1CCCO1 (stereo not drawn) | 2.99µM | i | ? | -72.1 | i | 14.1µM
C/C(=N\NC(=O)C1(C)NC(C)(C)Cc2ccccc21)c1ccccc1 (stereo not drawn) | i | i | i | i | i | i
CCc1nc2c(OCCC3CCCCC3)cccn2c1N(C)C(=O)c1cccs1 | i | nt | nt | ? | nt | nt
CCCNC(=O)c1ccccc1NC(=O)c1cccc(-n2cnnn2)c1 | i | i | i | i | i | i
Cc1ccc(NS(=O)(=O)c2cc3c(cc2C)OCC(=O)N3)cc1C | nt | nt | nt | nt | nt | i
CC1=NN(C(N)=S)C(=O)C1N=Nc1c(C)cc(C)cc1C (stereo not drawn) | i | i | i | i | ? | i
Cc1ccc(CNS(=O)(=O)c2ccc(CN3C(=O)c4cccnc4C3=O)cc2)o1 | i | i | i | i | 79µM | i
Cc1cc(C)cc(OCC(=O)N(Cc2ccc(N(C)C)cc2)C2CCS(=O)(=O)C2)c1 (stereo not drawn) | i | i | ? | i | 39.8µM | 63.1µM
CN(C)c1ccc(C(CNC(=O)COc2ccc(Cl)cc2)N2CCCC2)cc1 (stereo not drawn) | i | i | i | i | 35µM | i
O=C(CCn1c(=O)c2cccn2c2cccnc21)N1CCN(c2cccc(Cl)c2)CC1 | 3.4µM | i | i | ? | i | 16µM!
COC(=O)C=C1CCC2C3CC(F)C4(O)CC(=O)CCC4(C)C3C(=O)CC12C (stereo not drawn) | i | nt | i | i | nt | i
COC(=O)/C=c1/s/c(=C(/C#N)C(=O)N2CCOCC2)n(-c2ccccc2)c1=O | 26.7µM | i | i | i | i | i[11.4 µM]
COc1ccccc1NC(=O)c1c(NCc2sccc2C)sc2c1CCCCC2 | nt | i | ? | nt | 31.6µM | 44.7µM
C=CCn1cc(/C=C/c2cc[n+](C)cc2)c2ccccc21 | i | i | i | i | 50.1µM | i
OC[C@@H]1CN(CCN2CCOCC2)C[C@H](n2cnc3c(NCc4ccco4)ncnc32)O1 | i | nt | nt | i | nt | nt
Cc1noc(C)c1S(=O)(=O)Nc1ccc(C(C)C)cc1 | i | i | i | i | i | i
CC1CC(C)CN(CC(O)COCc2ccccc2)C1 (stereo not drawn) | i | i | i | i | i | i
Cc1nc(C)n(CC(C)C(=O)N2CCN(S(=O)(=O)c3ccccc3)CC2)n1 (stereo not drawn) | i | i | i | i | i | i
O=C(N/N=C/c1cc(Br)ccc1OC(=O)c1ccc(Br)cc1)c1ccncc1 | i | i | ? | i | 50µM | 89µM
COC(=O)[C@@]12C[C@@H](CC(=O)N3CCOCC3)C(=O)N(CCc3ccc(OC)c(OC)c3)C1=CCC(C)(C)C2 | i | nt | nt | i | nt | nt
CCC(C)N1CCC2(CC1)N=c1c(c3c4c5c(C)c(O)c3c(O)c1=NC(=O)C(C)=CC=C[C@H](C)[C@H](O)[C@@H](C)[C@@H](O)[C@@H](C)[C@H](OC(C)=O)[C@H](C)[C@@H](OC)C=CO[C@@](C)(O5)C4=O)N2 (stereo partly drawn) | i | i | i | i | 50µM | ?
Cc1nn(CC(=O)Nc2cccc(C(F)(F)F)c2)c(=O)c2cccn12 | 26.7µM | i | i | i | i | ?
SMILES | PLK1 PBD inh | KAT2A inh | HP1b binding inh | PI5P4Ka inh | BAZ2B inh | JMJD2A Tudor
O=C(O)c1c[nH]n2c(=S)ncnc12 | i | nt | nt | i | nt | nt
CC(NC(=O)c1cc(S(=O)(=O)N2CCOCC2)ccc1F)c1ccc(-n2ccnc2)cc1 (stereo not drawn) | i | i | i | i | i | i
N#CC1(C#N)C2=C(CCCC2)NC(c2ccccc2)C1(C#N)C#N (stereo not drawn) | nt | i | nt | nt | 50µM | nt
NC(=O)c1ncn([C@@H]2O[C@H](CNCc3ccc(OCC(=O)Nc4nccs4)cc3)[C@@H](O)[C@H]2O)n1 | i | nt | i | -64.2 | nt | ?
COc1ccc(C2Nc3ccccc3C(=O)N2CCCN(C)C)cc1COc1ccc(NC(C)=O)cc1 (stereo not drawn) | nt | nt | nt | nt | nt | 79.4µM
COc1ccc(S(=O)(=O)N2CCC(N3CCCC3)CC2)cc1 | i | i | i | i | 56µM | 25µM
COc1ccc(C=C2c3ccccc3C(=O)c3ccccc32)cc1O | nt | i | nt | nt | nt | nt
O=[N+]([O-])c1ccc(OCCO)c(P(=O)(c2ccccc2)c2ccccc2)c1 | i | i | i | i | i | i
CCOc1ccc(C2/C(=C(\O)c3ccc4c(c3)OCCO4)C(=O)C(=O)N2Cc2cccnc2)cc1OCC (stereo not drawn) | i | ? | i | i | 50µM | i
COc1c(O)cc2c(c1O)[C@@H]1O[C@H](CO)[C@@H](O)[C@H](O)[C@H]1OC2=O | i | i | i | i | i | i
Cc1ccc2ccc(C(Nc3ccccc3)c3ccc(F)cc3)c(O)c2n1 (stereo not drawn) | i | nt | nt | i | nt | nt
Cc1cc(C)cc(-n2ncc3c2CCCC3NC(=O)CN2CCCC2=O)c1 (stereo not drawn) | 29.9µM | i | i | i | i | ?
Cc1ccc(N2CC(NC(=O)c3cccs3)CC2=O)cc1 (stereo not drawn) | nt | i | i | nt | i | i
COc1ccc(NC(=O)c2nc(-c3ccc(C)cc3)n3c2CCCCC3)c(OC)c1 | nt | i | i | nt | i | i
COc1cc(/C=N/N(C)C)cc(Br)c1O | i | i | i | i | i | i
O=[N+]([O-])c1cc(C(F)(F)F)ccc1NCC1CCCO1 (stereo not drawn) | 6µM | i | i | i | i | ?
Cc1cc(C)c(S(=O)(=O)N2CCOC2CNC(=O)C(=O)NCCCn2ccnc2)c(C)c1 (stereo not drawn) | i | i | i | i | 12.6µM | 50.1µM
Cc1ccc(/C=C2/NC(=O)N(Cc3ccc(Br)cc3)C2=O)o1 | i | ? | i | ? | i | 50µM
O=C1/C(=C/c2cccc(F)c2)SC(=S)N1NS(=O)(=O)c1ccccc1 | ? | i | i | ? | ? | i
CN(C)C(=O)NC(Nc1cccc([N+](=O)[O-])c1)C(Cl)(Cl)Cl (stereo not drawn) | 29.9µM | i | i | i | i | i
COc1cc(C(=O)NC(c2ccccc2Cl)c2cc(Cl)c3cccnc3c2O)cc(OC)c1OC (stereo not drawn) | nt | i | i | nt | i | i
O=C(c1ccco1)N(CCC(c1ccccc1)c1ccco1)Cc1ccco1 (stereo not drawn) | ? | ? | ? | -66 | 28µM | 22µM
CCC(CO)Oc1cc(NCc2cccc(Cl)c2)c2ncn(C(C)C)c2c1 (stereo not drawn) | i | i | ? | i | nt | 25µM
CC(C)CNS(=O)(=O)c1cc2c3c(c1)CCC(=O)N3CCC2 | i | i | i | i | i | i
C=CCNCCOCCOc1ccc(C)cc1[N+](=O)[O-] | i | i | i | nt | ? | 3.2µM
CCOc1ccc(-n2c(CCc3ccccc3)n[nH]c2=S)cc1 | i | i | i | i | i | 16µM
CC1N(C)c2cccc3cccc(c23)N1C | ? | i | ? | i | 50µM | i
CCNC(=O)C1CCCN(C(=O)c2ccc(C)c(F)c2)CC1 (stereo not drawn) | i | nt | nt | i | nt | nt
